Compound activity: PubChem BioAssay, National Center for Advancing Translational Sciences (NCATS)
This is a sample that favours compounds with a hit; in the whole collection about 4.3% have one here.
Giardia kill – kills Giardia lamblia | Giardia lamblia trophozoite viability | activity change, % at 7.66 µM, hits read low | hit rate 0.15% among 340,000; in the data active = activity change below about -80%; inconclusive = between about -30% and that limit;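 also: parasites exposed to compound for two days anaerobically before the ATP read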
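Viability, read as ATP luminescence: trophozoites at 100 cells/well, compound added, 48 hrs anaerobic at 37 deg C, then 15-30 min room-temperature development before reading.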
MCF10A rerep – induces DNA re-replication in MCF 10a normal breast cells; MCF 10A DNA re-replication, Hoechst nuclear intensity, 48 h; Potency, µM (series often up to 46.1 µM), actives largely listed as activators; hit rate 2.9% among 350,000; also: nearly all actives have a fitted effect of over 50% in size
uPA generation – inhibitors of cell surface uPA generation | AID 540303 | cell surface uPA generation assay, qHTS | hit rate 0.31% among 330,000 | Potency, µM (highest dose often 38.3 µM), most hits filed as inhibitors; active = well fitted inhibition curve with a large enough effect; inconclusive = small, poorly fitted or top-dose-only effect; inactive = no such curve, though single readings can be large or run the other way; tested in mouse RAW 264.7 cells; also: nearly all actives have a fitted effect of over 55% in size
SW480 rereplic – inducers of DNA re-replication in SW480 colon cancer cells; SW480 DNA re-replication, Hoechst DNA content imaging, 48 h; Potency, µM (highest dose often 46.1 µM), hits mostly activators; hit rate 1.8% among 340,000; also: nearly all actives have a fitted effect of over 55% in size
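Treated cells incubate 48 hr (37 C, 5% CO2), are stained 40 min with Hoechst, and nuclear fluorescence is enumerated; a rise in nuclei with high DNA signal marks re-replication.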
Numbers stand for hits; 0 = inactive; ? = inconclusive; - = not tested or not shown; [ ] = another dose, or the depositor's remark. Unless noted, calls follow the shape of the dose curve; as a rule, active = well fitted activation curve with a large enough effect; inconclusive = small, poorly fitted or top-dose-only effect; inactive = no such curve, though single readings can be large or run the other way.

SMILES	Giardia kill	MCF10A rerep	uPA generation	SW480 rereplic
CN(C)c1ccc(-c2ccc(C3C4C=CCCC4(C)C(=O)N3Cc3ccccc3)c(F)c2)cc1 (stereo unspecified)	0	-	-	-
CC(Cc1cccc(C(F)(F)F)c1)NCCOC(=O)c1ccccc1 (stereo unspecified)	0	0	0	0
CCOc1ccccc1N1C(=O)c2ccccc2N/C1=C\N1CCN(C(=O)c2ccco2)CC1	0	-	-	-
CCOC(=O)c1c(-c2ccc(C)cc2)csc1NC(=O)/C(C#N)=C/c1ccc(O)c(OC)c1	0	21µM	0	?
Cc1ccc(-c2cc(C3C4C=CCCC4(C)C(=O)N3Cc3ccccc3)ccc2F)cc1 (stereo unspecified)	0	-	-	-
C=C(C)COc1ccc(-c2[nH]ncc2-c2ccccc2OC)c(O)c1	0	15µM	0	?
CC(=O)c1c(C)[nH]c(C(=O)N2CCN(c3ccc(F)cc3)CC2)c1C	0	0	-	0
COc1ccc(CN2C(=O)/C(=C/c3ccncc3)SC2=S)cc1	0	23µM	0	?
CCc1ccccc1NNC(=O)c1sccc1Cl	0	-	-	-
N#C/C(=C\c1cccc(Br)c1)C(=O)N1CCCCC1	0	23µM	0	?
COc1ccc2[nH]c3c(N4CCc5ccccc5C4)ncnc3c2c1	0	3.7µM	?	?
CC(C)OC(=O)c1cc2c(ccn2C)n1CC(=O)N(Cc1ccccc1)c1ccccc1	0	18µM	0	?
O=c1c2c(nc(NCCO)n1CC1CCCCC1)-c1ccccc1CC21CCCC1	0	23µM	0	0
O=C(N/N=C\c1ccc(-c2ccccc2[N+](=O)[O-])o1)C1COc2ccccc2O1 (stereo unspecified)	0	0	0	?
C/C(=C(/CCOC(=O)C(C)C)SS/C(CCOC(=O)C(C)C)=C(\C)N(C=O)Cc1cnc(C)nc1N)N(C=O)Cc1cnc(C)nc1N	-	0	-	0
CC(C)OC(=O)n1c(=S)oc2ccccc21	0	4.6µM	0	?
Cc1cc(C(=O)OCC(=O)NNC(=O)c2cccs2)ccc1[N+](=O)[O-]	0	?	0	12µM
Cc1ccc(CNS(=O)(=O)c2ccc3c(c2)CCN3C(=O)C2CCC2)cc1	0	0	0	0
COc1ccc(-c2cc(C(F)F)n3ncc(C(=O)N4CCN(C(=O)c5ccco5)CC4)c3n2)cc1	0	0	10µM	0
COc1ccccc1C1=NN(C2=NN=C(N)Cc3ncnn32)C(O)(C(F)(F)F)C1 (stereo unspecified)	0	0.58µM	0	0
CCCCn1nnc(NC(=S)NC(=O)c2cccs2)n1	0	0	0	18.4µM
COc1ccc(CN2CCN(C3CCSCC3)CC2CCO)c(C)c1C (stereo unspecified)	0	?	0	0
CCCN1C(C)C(C(=O)OCC)=CN(Cc2cccc(I)c2)S1(=O)=O (stereo unspecified)	0	0	0	?
COc1ccc(C(=O)c2ccc3oc(-c4ccc(OC)cc4)c(-c4ccc(O)cc4)c3c2)cc1	0	0	0	0
CC12CCC(C(=O)N/N=C/c3ccc(O)cc3O)(OC1=O)C2(C)C (stereo unspecified)	0	0	0	4.6µM
SMILES	Giardia kill	MCF10A rerep	uPA generation	SW480 rereplic
Cc1ccc(C(=O)c2c3ccc([N+](=O)[O-])cc3[n+]([O-])n2CCCC(N)=O)cc1	?	0	?	0
N/C(=N\OC(=O)c1ccc2c(c1)OCO2)c1ccc(Cl)cc1	0	16.4µM	0	?
COc1ccc(C(=O)Nc2cccc(C)c2)cc1S(=O)(=O)N1CCOCC1	0	18.4µM	0	?
CCOc1ccccc1CNC(=O)c1cc2oc3ccccc3c2n1CC	0	18µM	0	0
O=C(NCCc1ccccc1)c1ccccc1Cl	0	0	0	0
CCc1nc(SCC(=O)Nc2ccccc2OC)c2c(C)c(C)sc2n1	0	21µM	-	0
COc1ccc(-c2cc(C(=O)N/N=C/c3ccc4c(c3)OCO4)c3ccccc3n2)c(OC)c1	0	?	0	?
CN(C(=O)CN1C(=O)S/C(=C\c2cccc(Cl)c2)C1=O)C1CCS(=O)(=O)C1 (stereo unspecified)	0	23µM	0	0
CN1CCN(C(=O)CCN2C(=O)/C(=C\c3ccc(Cl)cc3)SC2=S)CC1	?	?	?	0
O=S(=O)(O)c1ccc2c(c1)C(C(Cl)(Cl)Cl)OC(C(Cl)(Cl)Cl)O2 (stereo unspecified)	0	0	0	0
Cc1ccc(NC(=O)C2CCN(S(C)(=O)=O)CC2)c(C)c1	0	4.1µM	0	0
CCOc1cc(C(=S)N2CCOCC2)ccc1OC	0	13µM	0	0
CN(C)S(=O)(=O)c1cccc(NC(=S)Nc2cccc3cnccc23)c1	0	21µM	0	?
CCCOc1ccc(C(=O)CCN2CCCCC2)cc1	0	?	0	?
CCN1CCN(CC(=O)c2ccc(OC)cc2)CC1	0	2.1µM	0	0
CCOC(=O)c1cnc2ccc(OCC)cc2c1NCc1cccnc1	0	23µM	0	0
CN(C)S(=O)(=O)c1ccc(Cl)c(C(=O)Nc2nc3ccccc3[nH]2)c1	0	0	0	0
Cc1ccc(NS(=O)(=O)c2ccc(Cl)c(C(=O)Nc3ccccc3-c3nc4ccccc4[nH]3)c2)cc1C	0	5.17µM	0	8.2µM
O=C(NNC(=S)NCc1ccccc1)c1ccc(Br)o1	0	0	2.8µM	0
C[C@@H](NCCCc1cccc(C(F)(F)F)c1)c1cccc2ccccc12	-	21µM	-	?
CCOc1ccc(C=NNC(=O)c2cccc3ccccc23)cc1OCC	0	0	0	0
Cn1cncc1C#Cc1ccc2c(=O)c3ccccc3oc2c1	0	0	0	0
O=C1C2C(C(=O)N1/N=C/c1ccc(N3CCCCC3)o1)C1C=CC2C12CC2 (stereo unspecified)	0	18µM	0	?
C/C=C(\C)CN1CCC(n2nccc2NC(=O)CCOc2ccccc2)CC1	0	0	0	18µM
Cc1ccc(SCC(c2ccccc2)N2CCN(CC(C)C)CCC2=O)cc1 (stereo unspecified)	0	-	-	-
SMILES	Giardia kill	MCF10A rerep	uPA generation	SW480 rereplic
Cc1ccc(C(=O)Nc2nnc(-c3ccco3)o2)cc1	0	0	0	?
Cc1nc(NC(=O)c2ccco2)sc1-c1csc(Nc2ccc(Cl)cc2)n1	0	0	0	0
Cc1ccc(C(=O)N2CCCCC2)cc1NC1=C(Cl)C(=O)N(Cc2ccccc2)C1=O	0	8.2µM	?	?
Cc1nnsc1C(=O)NNc1c(Cl)cccc1Cl	0	0	0	0
Cn1c2ccccc2c(=O)c2cc(C#CC3(O)CCCCC3)ccc21	?	?	1.3µM	?
CCOC(=O)/C(=C\c1cccc(O)c1)c1nc2sc(C)c(C)c2c(=O)[nH]1	0	2.3µM	0	?
N#Cc1ccc(/C=N/N=C(N)N)cc1	0	0	0	0
CC(C)(CO)[C@@H](O)C(=O)NCCC(=O)NCCSSCCNC(=O)CCNC(=O)[C@H](O)C(C)(C)CO	-	0	-	0
Cc1cc(NCCNC2=CC(=O)CCC2)nc2ccccc12	0	0	0	0
CCCCCCCCCOC(=O)CNc1nc(C#N)nc(NCC(=O)OCCCCCCCCC)n1	0	-	-	-
Cc1ccc(Sc2c(C#N)c(-c3ccccc3)nn2C)cc1	0	6.5µM	0	?
COC(=O)[C@@H]1[C@@H](C#N)C2(c3ccccc3-c3ccccc32)N(c2ccc(Cl)cc2)N1C#N	0	5.17µM	0	?
COc1ccccc1C1C2=C(CCCC2=O)N(CC(=O)O)C2=C1C(=O)CCC2	0	?	0	?
CCCCCCSc1ccc(-c2nc3ccc(Cl)cn3c2NCCCC)cc1OC	0	?	0	0[9.22 µM]
